Rows were chosen to be rich in hits. Some 1.3% of all compounds tested hit in one or more screens of this group.
RXFP1 antag = qHTS Assay for Antagonists of the Relaxin Receptor RXFP1; Relaxin receptor 1 (Homo sapiens), Q9HBX9; HEK293-RXFP1, relaxin-stimulated cAMP HTRF, 30 min; hits give low values; activity change, negative = inhibition, % at 57.5 µM; hit rate 0.59% among 350,000; AID 1259400, 2018;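 active = activity change of -60% or lower, but not beyond a set lower limit; inconclusive = change between -60% and -40%, or beyond the set limit; inactive = change above -40%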; note: % is set by controls: 0 for no effect and ±100 for the full control effect
pAkt inh = HTS Assay for Inhibitors of Akt Phophorylation: Primary Screen; Neuro2A IGF-stimulated pAkt S473 HTRF, 20 min; hits give low values; activity change, % for hits at 50 µM; hit rate 0.32% among 360,000; AID 651550, 2012; in the data active = activity change below about -80%; inconclusive = mostly about -51% to -80%; note: % is set by controls: 0 for no effect and ±100 for the full control effect
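Neuro2A cells (4,500/well, DMEM with 0.5% FBS) were treated with compound at a single 50 µM final concentration, stimulated with 6 nM IGF for 20 min at 37 °C, and lysed. Phospho-Akt Ser473 was read by HTRF as 665/615 ratio ×10^4.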
RXFP1 agonist = qHTS Assay for Agonists of the Relaxin Receptor RXFP1. Potency, µM (top dose mostly 57.5 µM), for inactives: at the highest dose activation, most hits filed as activators. Relaxin receptor 1 (Homo sapiens), Q9HBX9. AID 2676, 2010. HEK293T-RXFP1 cAMP TR-FRET, 30 min; response scale: percent of porcine relaxin response, buffer zero. hit rate 0.3% among 370,000; active = well fitted activation curve with a large enough effect; inconclusive = small, poorly fitted or top-dose-only effect; note: potency is the fitted concentration of half-maximal effect; % is set by controls: 0 for no effect and ±100 for the full control effect; nearly all actives have a fitted effect of over 60% in size
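HEK293 cells stably expressing RXFP1, treated 30 min at 37C with compounds plus PDE4 inhibitor Ro 20174; cAMP measured by HTRF TR-FRET. Normalized to buffer and 29 nM porcine relaxin; EC50 by Hill fit.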
gsp antagonist = qHTS for Antagonists of gsp, the Etiologic Mutation Responsible for Fibrous Dysplasia/McCune-Albright Syndrome: qHTS; gsp-mutant cells, cAMP HTRF, 30 min; Potency, µM (doses to about 76.9 µM), for inactives: at the top dose activity change, negative = inhibition, most hits filed as inhibitors; hit rate 0.4% among 340,000; AID 624288, 2012; calls by dose curve; cell line not stated here;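 note: intracellular cAMP measured with PDE inhibitor Ro 20-1724 present during compound exposure; potency is the fitted concentration of half-maximal effect; % is set by controls: 0 for no effect and ±100 for the full control effect; nearly all actives have a fitted effect of over 65% in size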
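G418-selected cells were plated in DMEM/10% FBS for 16-24 h at 37C, then treated with compounds plus the PDE inhibitor […] (300 uM solution added) for 30 min at 37C. Intracellular cAMP was measured by HTRF after 30 min lysis at room temperature.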
gsp ag = qHTS for Agonist of gsp, the Etiologic Mutation Responsible for Fibrous Dysplasia/McCune-Albright Syndrome: qHTS; AID 624287, 2012; Potency, µM (doses to about 76.9 µM), without a hit: at the highest dose activation (cAMP increase), actives largely listed as activators; gsp mutant cells, cAMP HTRF, 30 min; hit rate 0.13% among 340,000; active = well fitted activation curve with a large enough effect; inconclusive = small, poorly fitted or top-dose-only effect, or another doubt; inactive = no such curve, though single readings can be large or run the other way; cell line not stated here;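 note: phosphodiesterase inhibitor Ro 20-1724 added with compounds to block cAMP breakdown; potency is the fitted concentration of half-maximal effect; nearly all actives have a fitted effect of over 60% in size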
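Cells in DMEM/10% FBS with G418 were pretreated with compounds in DMSO plus […] (300 uM stock) for 30 min at 37C. cAMP was measured by HTRF (cAMP-d2 plus anti-cAMP antibody-K) after 30 min at room temperature.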
TSHR antag = Antagonists of the Thyroid Stimulating Hormone Receptor: HTS campaign | Thyrotropin receptor (Homo sapiens), P16473 | TSHR-expressing cells, TSH-stimulated cAMP HTRF, 2 h; hits give low values | activity change, negative = inhibition, % at 11.5 µM | hit rate 0.2% among 330,000 | AID 504810, 2011;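 active = activity change below a set negative limit, meaning inhibition stronger than a set level, cut at about -70% in these data; inconclusive = activity change between two set negative limits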; note: % is set by controls: 0 for no effect and ±100 for the full control effect
Target sequence (P16473 whole entry, looked up): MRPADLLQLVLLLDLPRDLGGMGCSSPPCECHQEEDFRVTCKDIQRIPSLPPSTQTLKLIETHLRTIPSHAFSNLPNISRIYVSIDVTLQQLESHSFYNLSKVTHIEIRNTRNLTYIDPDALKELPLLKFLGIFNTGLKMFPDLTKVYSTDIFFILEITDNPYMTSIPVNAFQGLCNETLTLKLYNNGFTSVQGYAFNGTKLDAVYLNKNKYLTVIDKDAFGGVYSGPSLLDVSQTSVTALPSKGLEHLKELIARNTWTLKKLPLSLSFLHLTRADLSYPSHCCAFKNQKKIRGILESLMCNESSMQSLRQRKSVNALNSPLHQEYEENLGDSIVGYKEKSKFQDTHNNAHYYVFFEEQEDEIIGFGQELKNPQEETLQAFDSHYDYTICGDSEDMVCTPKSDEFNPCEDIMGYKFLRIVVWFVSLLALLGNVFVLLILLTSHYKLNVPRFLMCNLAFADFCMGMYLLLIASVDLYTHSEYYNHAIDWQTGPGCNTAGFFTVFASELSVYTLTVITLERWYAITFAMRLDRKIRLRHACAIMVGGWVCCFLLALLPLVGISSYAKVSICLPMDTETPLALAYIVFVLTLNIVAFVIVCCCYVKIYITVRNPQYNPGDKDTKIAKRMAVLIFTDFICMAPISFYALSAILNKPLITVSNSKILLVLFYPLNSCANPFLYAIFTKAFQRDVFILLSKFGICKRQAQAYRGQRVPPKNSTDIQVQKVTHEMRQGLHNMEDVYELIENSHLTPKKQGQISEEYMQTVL
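Cell-based HTRF cAMP assay; TSHR cells + compound, TSH EC80 (4nM final), 2 h, 37 deg C. Lysis with anti-cAMP cryptate and cAMP-d2, 30 min RT, read 665/620 nm.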
* hit, by the source's call; i = inactive; ? = inconclusive; / = not tested or not shown; [ ] = dose if it differs, or a comment.

SMILES	RXFP1 antag	pAkt inh	RXFP1 agonist	gsp antagonist	gsp ag	TSHR antag
O=C(CCc1nc(-c2ccccc2F)no1)Nc1ccc(Oc2ccccc2)cc1	-7	i	0%	1%	14%	-73*
O=c1c2c(n3cnnc3n1-c1ccccc1)-c1ccccc1CC21CCCCC1	0	-114%*	3%	?	24%	-7
O=C1CCCN1C1CCN(Cc2ccccc2)S(=O)(=O)N1 (stereo unspecified)	/	i	/	/	/	/
C=C(C)Cn1c(CCn2c3ccccc3c3ccccc32)n[nH]c1=S	-65*	i	0%	-3%	-41%	-6
Nc1nonc1C(=O)NCCN=Cc1cc(Cc2ccccc2)cc(Br)c1O	-73*	i	2%	-16%	0%	-7
Nc1ccc(Br)c2cccnc12	-65*	i	2%	-16%	-12%[15.4 µM]	-11
O=C(CN1CCC2(CC1)OCCO2)c1c[nH]c2ccccc12	-15	-122%*	0%	7%	-2%	1
CCOC(=O)N1CCN(C(=O)c2ccc(Cl)c(S(=O)(=O)N3CCCC3)c2)CC1	6	i	1%	-1%	10%[15.4 µM]	13
Cn1c(CCNC(=O)c2cc(COc3ccc(F)c(F)c3)on2)nc2ccccc21	-5	i	0%	-14%	-14%[15.4 µM]	-3
O=C1OC(NC(=O)c2ccccc2)C(n2cc(CO)nn2)=C1Cl (stereo unspecified)	9	-114%*	0%	9%	6%	6
CS(=O)(=O)c1nc(-c2ccc(F)cc2)cc(C(F)(F)F)n1	-22	i	3%	-4%	-15%	-44
COc1ccccc1NC(=O)CSc1oc(-c2ccc(F)cc2)nc1S(=O)(=O)c1ccc(Br)cc1	-13	/	8%	/	/	/
CNc1cc(-c2ccc(OC)nc2)ncn1	/	i	/	/	/	/
O=C(CN(c1cccc(C(F)(F)F)c1)S(=O)(=O)c1ccc(Cl)c([N+](=O)[O-])c1)NCc1ccccc1	/	i	-3%	8%	-34%	-33
Cc1nc2c(C(=O)NCCc3ccccc3)c[nH]n2c(=O)c1Cc1ccccc1F	/	/	-6%	/	/	/
CC1CN(C(=O)N2CCC(C(=O)NCc3cccs3)CC2)c2cc(Cl)ccc2O1 (stereo unspecified)	-14	/	3%	/	/	/
CC(=O)c1ccc(NC(=O)C2CCC(CNS(=O)(=O)c3cccc4nsnc34)CC2)cc1 (stereo unspecified)	-13	/	2%	/	/	/
CCOc1cc(CN2CCC(N3CCC(C(=O)NC4CC4)CC3)CC2)ccc1O	6	i	/	/	?	/
CCN1CCN(C(=S)NCC2CCCO2)CC1 (stereo unspecified)	3	i	2%	-1%	-2%	15
CCc1cc(/C(Cc2csc(C)n2)=N/O)c(O)cc1O	-4	-104%*	0%	-15%	-18%	-11
Cc1cc2c(=O)oc(-c3ccccc3Br)nc2s1	-13	i	-1%	35µM*	1%[15.4 µM]	-19
CC(OC(=O)CCN=C1NS(=O)(=O)c2ccccc21)C(=O)Nc1ccc(N(C)C)cc1 (stereo unspecified)	/	i	-1%	7.1µM*	-27%	3
Cc1cc(/C=C2\SC(=S)N(Cc3ccco3)C2=O)c(C)n1-c1cccnc1	2	i	-2%	2%	-26%	-9
COc1ccccc1NC(=O)c1ccc(Cl)c(S(=O)(=O)NCc2ccco2)c1	1	i	0%	-13%	-23%	-10
COc1ccc(-c2csc(NC(=O)C3=NN(c4ccccc4)C(=O)CC3)n2)cc1	-9	i	1%	?	-22%	-78*
COc1ccccc1C(=O)NCCC(=O)Nc1nc2ccccc2[nH]1	-86*	i	1%	-1%	9%[15.4 µM]	-2

Bioassay records deposited in PubChem by National Center for Advancing Translational Sciences (NCATS).
